Mcl1 Bid PPI: Mcl-1/Bid interaction inhibition; Q07820; TR-FRET Mcl-1/Bid-Dy647 peptide binding, 1536-well; inhibition, % at 21.7 µM; hit rate 0.97% among 220,000; AID 1021;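 active = compounds that cut the binding signal by more than half at the single screening dose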;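 also: His-tagged Mcl-1 with europium anti-His antibody binding Bid BH3 peptide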
NCF1 inh: blocks human p47phox regulatory protein of NADPH oxidases; P14598; p47phox/p22phox peptide binding, fluorescence polarization, 2 h; inhibition, % at 24.7 µM; hit rate 0.53% among 220,000
Target sequence (P14598 whole entry, looked up): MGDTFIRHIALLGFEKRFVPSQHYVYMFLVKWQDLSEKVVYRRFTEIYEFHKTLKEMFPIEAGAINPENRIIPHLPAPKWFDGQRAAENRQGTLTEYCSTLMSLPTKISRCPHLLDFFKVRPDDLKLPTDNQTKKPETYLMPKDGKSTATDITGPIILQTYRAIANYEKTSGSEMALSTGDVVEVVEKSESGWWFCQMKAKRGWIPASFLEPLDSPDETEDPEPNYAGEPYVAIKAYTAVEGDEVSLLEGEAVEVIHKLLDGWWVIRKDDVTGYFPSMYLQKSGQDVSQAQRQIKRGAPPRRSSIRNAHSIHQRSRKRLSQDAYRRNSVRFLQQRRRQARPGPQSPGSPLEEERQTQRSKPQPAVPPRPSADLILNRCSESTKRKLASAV
Bim-Mcl-1: inhibitors of Bim-Mcl-1 interaction, human. Bead-based flow cytometry, Bim peptide-Mcl-1 binding. hit rate 0.1% among 190,000. AID 1009. Q07820. inhibition, % at 10 µM; in the data active = inhibition above about 40%
Mcl1 Noxa PPI: disrupts binding of human Mcl-1 to Noxa peptide; Q07820; TR-FRET Mcl-1/Noxa peptide binding, 2 h; inhibition, % at 21.7 µM; hit rate 1.5% among 220,000;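 active = compounds that cut the protein-peptide binding signal by more than 50% relative to plate controls in a single-dose test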;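 also: His-tagged Mcl-1 with rhodamine Noxa BH3 peptide and terbium anti-His antibody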
14-3-3 Bad inh: disrupts binding of bovine 14-3-3 zeta to phospho-Bad peptide | P63103 | TR-FRET 14-3-3zeta/Dy647-pBad peptide displacement, 1 h | inhibition, % at 21.7 µM | hit rate 0.71% among 220,000;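 active = inhibition above about 70%, limit read from the data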
Target sequence (P63103 whole entry, looked up): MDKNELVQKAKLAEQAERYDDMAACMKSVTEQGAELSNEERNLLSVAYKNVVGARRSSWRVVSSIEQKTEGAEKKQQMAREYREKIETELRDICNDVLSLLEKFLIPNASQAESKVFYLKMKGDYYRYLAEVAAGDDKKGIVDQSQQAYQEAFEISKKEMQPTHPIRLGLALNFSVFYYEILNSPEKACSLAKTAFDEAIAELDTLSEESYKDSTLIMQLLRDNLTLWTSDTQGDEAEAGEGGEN
eIF4E 4G PPI: blocks eIF4E binding to eIF4G; P63073+Q04637; TR-FRET eIF4E-eIF4GI(517-606) binding, 2 h; inhibition, % at 21.7 µM; hit rate 0.37% among 220,000; AID 782
Hits are given with their value; n = inactive; x = not tested or not shown; [ ] = remark or other dose. This is a sample that favours compounds with a hit; in the whole collection about 3.3% have one here.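 The calls were made as follows, unless noted: active = inhibition above about 30% (limit read from the data); inactive = the rest.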

SMILES | Mcl1 Bid PPI | NCF1 inh | Bim-Mcl-1 | Mcl1 Noxa PPI | 14-3-3 Bad inh | eIF4E 4G PPI
CC(=O)Nc1ccc(S(=O)(=O)Nc2ccc3c(c2)C(=O)OC3)cc1 | n | n | n | n | n | n
FC(F)(F)c1ccc2c(c1)NCC1CCCN21 (centres undefined) | n | 51.0 | n | n | n | n
COc1cc(/C=C/C(=O)OCC(=O)Nc2ccc([N+](=O)[O-])cc2)ccc1O | n | n | x | n | n | n
COc1ccc2nc(SCC(=O)NC(C)C)[nH]c2c1 | n | n | n | n | 80 | n
CCCC(c1nnnn1C(C)(C)CC)N1CCN(C2CCCC2)CC1 (centres undefined) | n | n | n | n | 73 | n
COc1ccc(N2CCN(C(c3cccc(OC)c3OC)c3nnnn3C3CCCC3)CC2)cc1 (centres undefined) | n | n | n | n | 77 | n
Brc1ccc(C2=Nc3cccc4cccc(c34)N2)o1 | n | n | n | 55 | n | n
CNc1ccc(Br)cc(C(=O)/C=C/c2ccc(OC)cc2)c1=O | n | n | n | 63 | n | n
Cc1cccc(C)c1-n1c(C)nn(CC#N)c1=O | n | n | n | n | n | n
CCOC(=O)C1CCCN(C(=O)CSCc2ccccc2)C1 (centres undefined) | n | n | n | n | 83.6 | n
Cc1ccccc1COCCN1CCN(S(=O)(=O)c2ccccc2)CCC1=O | n | n | x | n | n | n
CCC(C(=O)OCC(=O)Nc1cc(Cl)cc(Cl)c1)c1ccccc1 (centres undefined) | n | n | n | n | n | n
O=C(CSc1ccsc1[N+](=O)[O-])N1CCN(c2ccc(Cl)cc2)CC1 | n | n | n | 95 | n | n
Cc1[nH]c(=O)[nH]c(=O)c1S(=O)(=O)NCCc1ccc(S(N)(=O)=O)cc1 | n | n | n | 58 | n | n
CCC(c1nnnn1Cc1cccs1)N1CCN(C2CCCC2)CC1 (centres undefined) | 54 | n | n | n | n | n
CC1=NN(C(N)=S)C(=O)C1N=Nc1ccc(O)cc1 (centres undefined) | n | n | n | 78 | n | n
Cc1ccccc1Nc1nc(N)nc(COC(=O)C(NC(=O)c2ccco2)C(C)C)n1 (centres undefined) | n | n | n | n | n | n
CCOC(=O)CSc1nnc2n1C(C)(C)Cc1ccccc1-2 | n | n | n | 92 | n | n
CN(C)C=Nc1c(Br)cc(Br)c2nonc12 | n | n | n | 60 | n | n
Cc1cc(C(=O)O)ccc1-c1ccc(/C=C2\NC(=O)N(Cc3ccc(F)cc3)C2=O)o1 | n | n | x | n | n | n
CCC1=C(OC(=O)N(CC)CC)N2C(=O)OC(=NCCc3c[nH]c4ccccc34)[C@]2(Cc2ccccc2)[C@H]2C1=CC[C@H]1C(=O)N(C)C(=O)[C@H]12 | n | n | x | n | n | n
O=C(CCSCCC(=O)NCC1CCCO1)NCC1CCCO1 (centres undefined) | n | n | n | n | n | n
Cc1ccc2nc(NC(=O)[C@H](C)N3C(=O)C4CC=CCC4C3=O)sc2c1 (some centres undefined) | n | n | n | n | n | n
COc1ccc(/C=N/N(C(C)=O)c2nc(-c3ccc(C)cc3)cs2)cc1 | n | n | n | n | n | n
COc1cc2c(C(=O)N3CCN(C)CC3)c(C)oc2cc1Br | n | n | n | n | n | n
SMILES | Mcl1 Bid PPI | NCF1 inh | Bim-Mcl-1 | Mcl1 Noxa PPI | 14-3-3 Bad inh | eIF4E 4G PPI
O=C(Nc1cccnc1Cl)c1ccc(=O)oc1 | n | n | x | n | n | n
O=C1NN(c2ccccc2)C(=O)/C1=C\c1cccc(OC(=O)c2cccs2)c1 | n | n | n | 57 | n | n
COCCNC(=O)c1ccc2c(=O)n(CCOC)c(=O)[nH]c2c1 | n | n | n | n | 85 | n
COc1cccc(NC2=NCC(=O)N2Cc2cccs2)c1 | n | n | n | n | 71 | n
CCCCCCN(C(=O)CCCCCN1C(=O)NC(c2cccc([N+](=O)[O-])c2)C(C(=O)OCc2ccccc2)=C1C)C(C(=O)NCCCC)c1ccc(OCC(=O)OC)c(C(=O)OC)c1 (centres undefined) | n | n | x | n | n | n
CC(=O)NCCNC(=O)c1ccc(CSc2ccc(Cl)cc2)cc1 | n | n | n | n | n | n
CCc1ccccc1NC(=S)N(Cc1ccc(C(=O)O)cc1)Cc1ccc(OC)c(OC)c1 | n | n | n | n | n | n
CC1CN(CCCCOc2ccc(F)cc2)CC(C)O1 (centres undefined) | n | n | n | n | n | n
COc1cccc(CNC(=O)C2CCN(S(=O)(=O)N3CCCCC3)CC2)c1 | 91.8 | n | n | n | n | n
CCN1CCN(Cc2ccc(NC(=O)c3ccc(C)c(NC(=O)C4=NN(c5ccccc5)C(=O)C4)c3)cc2C(F)(F)F)CC1 | n | n | x | 63 | n | n
CCc1c(C)sc2nc(C(C)C)nc(SCC(=O)N3CCc4ccccc4C3)c12 | n | n | n | n | n | n
CCOC(=O)c1cnc2ccc(C)cc2c1NCCO | n | 43 | n | n | n | n
O=S(=O)(NC12CC3CC(CC(C3)C1)C2)c1ccc(F)cc1 | n | n | n | n | n | n
CC(=O)Nc1ccc2cc3ccc(NC(C)=O)cc3nc2c1 | n | n | x | 59 | n | n
COc1ccccc1N(C)S(=O)(=O)c1ccc(C(=O)OCC(N)=O)cc1 | n | n | 44 | n | n | n
Cc1cc(-c2ccccc2)nc(N(C)NC(=O)c2c(F)cccc2F)c1S(C)(=O)=O | n | 115 | n | n | n | n
C#CCn1c(=NC(=O)c2ccc(S(=O)(=O)N3CCc4ccccc4C3)cc2)sc2cc(S(N)(=O)=O)ccc21 | n | n | n | n | n | n
Cc1ccc(Cl)c(OCC(=O)Nc2sc(C)c(C)c2C#N)c1 | n | n | n | n | n | n
CC(C(=O)Nc1ccc2c(c1)OCCO2)N(C)Cc1c(F)cccc1Cl (centres undefined) | n | n | n | n | 97 | n
c1ccc(-n2cccc2CNC2CCCCC2)cc1 | n | n | n | n | 70.1 | n
CCOc1ncccc1C(=O)N1CCN(c2cccc(C)c2C)CC1 | n | n | n | n | 88 | n
Cc1ccc2oc(=O)n(CC(=O)OCCC(C)C)c2c1 | n | n | x | n | n | n
CCCOC(=O)Nc1c(C)cccc1C(C)C | n | n | n | n | n | n
CSc1ccc(S(=O)(=O)Nc2ccc(S(=O)(=O)Nc3ccc(C)cc3)cc2)cc1 | n | n | n | n | n | n
COc1cc(OC)cc(-c2cc3nc(C)c(CCC(=O)NC(C)CCc4ccco4)c(C)n3n2)c1 (centres undefined) | x | x | n | x | x | x
SMILES | Mcl1 Bid PPI | NCF1 inh | Bim-Mcl-1 | Mcl1 Noxa PPI | 14-3-3 Bad inh | eIF4E 4G PPI
Cc1ccc(C(=O)Nc2nnc(CC(=O)N/N=C/c3ccncc3)s2)cc1 | n | n | n | 63.2 | n | n
CN(C)C=Nc1nonc1-c1ccccc1 | n | n | x | n | n | n
Cc1cc(C(=O)COC(=O)c2n[nH]c3ccccc23)c(C)n1CC1CCCO1 (centres undefined) | n | n | n | n | n | n
Cc1cccc(Oc2coc3cc(OC(=O)c4cncc(Br)c4)ccc3c2=O)c1 | n | 86.9 | n | n | n | n
Cc1cc(C)n2nc(C(=O)NCc3ccccc3)nc2n1 | n | n | n | n | n | n
CCOc1cc(/C=N/NC(=O)CCn2nc(C)cc2C)ccc1O | n | n | x | n | n | n
